For 18 compounds, Potency, activation and viability results are on record in PubChem BioAssay (NCATS).

As a reminder, the viability is a read-out of living cells in per cent, often relative to untreated cells.

Assay [1] concerns the target Cellular tumor antigen p53 (Homo sapiens) (UniProt P04637). Briefly: Primary qHTS for small molecule compounds that upregulate eGFP-tagged delta133p53alpha (in N-terminal) cells. (AID 2060322).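 For activation: cells pre-induced with doxycycline then dosed without doxycycline; series mostly up to about 56 µM; 0% = DMSO vehicle and 100% = reference activator.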 Note: nearly all actives have a fitted effect of over 75% in size. The settings on record: NCI-H358 eGFP-delta133p53alpha fluorescence, 24 h; activation: stronger effect = higher value. In outline:
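NCI-H358 cells pre-induced 24 h with 10 ng/ml doxycycline for eGFP-delta133p53alpha, plated dox-free and exposed 24 h at 37C to titrated compounds. Fixed, Hoechst-stained; gated GFP peak intensity by laser scanning cytometry, normalized to DMSO (0%) and 57.5 uM 5-azacytidine (100%).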
(In general: In qHTS, concentration-response curves come from the screen itself.)

A short description of assay [2]: BET inhibitor-based combinations targeting novel dependencies in MECOM-rearranged (r) AML: SET-2 cell line (AID 2202231).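 For viability: plate controls were DMSO treated cells for no effect and wells without cells for full effect.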 Note: nearly all actives have a fitted effect of over 35% in size. The note with it: SET-2 AML cells viability, CellTiter-Glo luminescence, 48 h; viability: stronger effect = lower value, concentration not given here. A digest of the protocol:
(§1)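 Luminescent ATP readout (CellTiter-Glo) after 48 hr drug exposure gives viability. Curves span 11 concentrations and are normalized to DMSO and empty wells. Activity is reported as area under the curve and its Z-transform within each cell line.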
(In general: ATP-based viability assays read luminescence as a measure of living cells.)

Assay [3] is described as follows: BET inhibitor-based combinations targeting novel dependencies in MECOM-rearranged (r) AML: OCI-AML3 cell line (AID 2202232). Note: nearly all actives have a fitted effect of over 35% in size. The note with it: Potency: OCI-AML3 viability. In outline: as §1
Assay [4] can be described thus: BET inhibitor-based combinations targeting novel dependencies in MECOM-rearranged (r) AML: MV-4-11 cell line (AID 2202233). Note: nearly all actives have a fitted effect of over 45% in size. In outline: (§2)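 Luminescent ATP readout (CellTiter-Glo, 15 min at room temperature) after 48 hr drug exposure gave viability. Dose-response curves, normalized to DMSO and empty-well controls, were summarized as area under the curve and its mean-centred Z-score.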

Assay [5] can be described thus: BET inhibitor-based combinations targeting novel dependencies in MECOM-rearranged (r) AML: HNT-34 cell line (AID 2202234). Note: nearly all actives have a fitted effect of over 35% in size. A digest of the protocol:
as §2

Assay [6] is described as follows: BET inhibitor-based combinations targeting novel dependencies in MECOM-rearranged (r) AML: UCSD-AML1 cell line (AID 2202235). Note: nearly all actives have a fitted effect of over 40% in size. In outline: as §2
A short description of assay [7]: BET inhibitor-based combinations targeting novel dependencies in MECOM-rearranged (r) AML: AML-191 cell line (AID 2202236; note: nearly all actives have a fitted effect of over 35% in size). A digest of the protocol:
as §1

Assay [8] can be described thus: BET inhibitor-based combinations targeting novel dependencies in MECOM-rearranged (r) AML: AML-194 cell line (AID 2202237; note: nearly all actives have a fitted effect of over 40% in size). In outline: as §1

The structures appear in SMILES notation. Where “and” joins values, the source holds several entries; their conditions need not be identical. Equal values may be shown once. Results filed as inconclusive are left out. Unmarked numbers belong to inactive results. Calls of active or inactive are those of the source. Calls come from the whole dose curve; as a rule, active = well fitted curve in the direction sought with a large enough effect; inconclusive = small, poorly fitted or top-dose-only effect, or another doubt; inactive = no such curve, though single readings can be large; an effect the other way counts as inactive or inconclusive.
Potency is the fitted concentration of half-maximal effect.

Chain of Cellular tumor antigen p53 (Homo sapiens) (P04637 whole entry, looked up): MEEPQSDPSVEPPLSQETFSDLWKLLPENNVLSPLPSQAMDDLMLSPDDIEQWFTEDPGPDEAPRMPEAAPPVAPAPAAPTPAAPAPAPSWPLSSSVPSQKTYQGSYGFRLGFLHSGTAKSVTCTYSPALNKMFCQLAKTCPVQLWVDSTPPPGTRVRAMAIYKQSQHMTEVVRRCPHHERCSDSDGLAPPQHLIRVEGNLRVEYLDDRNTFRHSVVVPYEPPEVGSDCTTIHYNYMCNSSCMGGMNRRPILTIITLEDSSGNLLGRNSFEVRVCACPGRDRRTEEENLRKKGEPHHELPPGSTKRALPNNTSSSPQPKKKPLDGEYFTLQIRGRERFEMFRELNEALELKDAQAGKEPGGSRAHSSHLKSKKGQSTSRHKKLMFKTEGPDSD

`CC(C)C[C@H](NC(=O)CNC(=O)c1cc(Cl)ccc1Cl)B(O)O`: the Potency in assay [1] was 17200 nM (active); in assay [2], 105 nM (active); in assay [3], 118 nM (active); in assay [4] it was 148 nM (active); in assay [5] it was 132 nM (active); in assay [6] it was 166 nM (active). The Potency is 166 nM (active) in assay [7] and 332 nM (active) in assay [8].

For the compound `CN1CC(=O)NC1=NC(=O)Nc1cccc(Cl)c1`, the activation in assay [1] was -20.6%. Moreover, the viability in assay [2] is 111%. The Potency result in assay [3], in assay [4], in assay [5], in assay [6], in assay [7] and in assay [8] was “inactive” in each case.

With `CC(C)C[C@@H](N)[C@H](O)C(=O)N[C@H](C(=O)N[C@H](C(=O)N[C@@H](CC(=O)O)C(=O)O)C(C)C)C(C)C`, in assay [1], the activation is -3.94%. Moreover, in assay [2], the viability was 110%. Further, the Potency entry in assay [3], in assay [4], in assay [5], in assay [6], in assay [7] and in assay [8] was “inactive” in each case.

With `COc1c2occc2cc2ccc(=O)oc12`, the activation in assay [1] was -0.837% and 22.7%. For the same compound, the viability in assay [2] was 98.3%. Moreover, in assay [3], the Potency was 10500 nM (active). In addition, the Potency entry in assay [4], in assay [5], in assay [6], in assay [7] and in assay [8] was “inactive” in each case.

As for `CCc1c2c(nc3ccc(OC(=O)N4CCC(N5CCCCC5)CC4)cc13)-c1cc3c(c(=O)n1C2)COC(=O)[C@]3(O)CC`, the activation in assay [1] was 14.2%. Further, the Potency in assay [2] was 372 nM (active); in assay [3], 186 nM (active); in assay [4] it was 166 nM (active); in assay [5] it was 105 nM (active); in assay [6] it was 209 nM (active); in assay [7] it was 235 nM (active). The Potency in assay [8] was 332 nM (active).

`Nc1ncnc2c1nc(Cl)n2[C@@H]1O[C@H](CO)[C@@H](O)[C@@H]1O`: the activation in assay [1] is -2.08%. For the same compound, the Potency in assay [2] is 11800 nM (active); in assay [3], 13200 nM (active); in assay [4], 5250 nM (active); in assay [5] it was 2950 nM (active); in assay [6], 5900 nM (active); in assay [7], 3720 nM (active). In addition, in assay [8], the Potency was 2630 nM (active).

Consider `COc1cc(C)c(Sc2cnc(NC(=O)c3ccc(CNC(C)C(C)(C)C)cc3)s2)cc1C(=O)N1CCN(C(C)=O)CC1` (centres undefined), for which the Potency in assay [1] was 43200 nM (active); in assay [2], 23500 nM (active); in assay [3], 14800 nM (active); in assay [4] it was 4170 nM (active); in assay [5], 16600 nM (active); in assay [6], 14800 nM (active). Besides, the Potency in assay [7] was 14800 nM (active); in assay [8], 11800 nM (active).

Consider `CC(C(=O)O)c1ccc(-c2ccccc2)c(F)c1` (centres undefined), for which the activation in assay [1] was 3.78%. For the same compound, the viability in assay [2] was 111%. The Potency result in assay [3], in assay [4], in assay [5], in assay [6], in assay [7] and in assay [8] was “inactive” each time.

Take `COc1cccc2c1C(=O)c1c(O)c3c(c(O)c1C2=O)C[C@@](O)(C(=O)CO)C[C@@H]3O[C@H]1C[C@H](N)[C@@H](O)[C@H](C)O1`: the activation in assay [1] was -26.9%. In addition, the Potency in assay [2] is 1180 nM (active); in assay [3], 148 nM (active); in assay [4] it was 37.2 nM (active); in assay [5], 263 nM (active); in assay [6] it was 132 nM (active); in assay [7] it was 372 nM (active). The Potency in assay [8] is 417 nM (active).

For `COc1ccc2cccc(CCNC(C)=O)c2c1`, the activation in assay [1] is 3.03%. In addition, the viability in assay [2] is 116%. The Potency entry in assay [3], in assay [4], in assay [5], in assay [6], in assay [7] and in assay [8] was “inactive” each time.

Regarding `O=C(/C=C/C#Cc1cccc(NS(=O)(=O)c2ccccc2)c1)NO`, the activation in assay [1] is -10.1%. Moreover, the Potency in assay [2] was 407 nM (active); in assay [3], 574 nM (active); in assay [4] it was 182 nM (active); in assay [5], 723 nM (active); in assay [6] it was 645 nM (active); in assay [7], 723 nM (active). The Potency in assay [8] was 910 nM (active).

For `C/C=C/C(=O)N(CC)c1ccccc1C`, in assay [1], the activation was -2.82%. For the same compound, the viability in assay [2] was 107%. For the same compound, the Potency result in assay [3], in assay [4], in assay [5], in assay [6], in assay [7] and in assay [8] was “inactive” in each case.

Turning to `CS(=O)(=O)Oc1ccc2c(NC(N)=O)c(C(=O)c3ccc(Cl)cc3Cl)oc2c1`, the activation in assay [1] was -14%. Also, the viability in assay [2] was 97.1%. The Potency result in assay [3], in assay [4], in assay [5], in assay [6], in assay [7] and in assay [8] was “inactive” in each case.

`CC1Cc2ccccc2N1NC(=O)c1ccc(Cl)c(S(N)(=O)=O)c1` (centres undefined): the activation in assay [1] was -9.21% and -1.28%. In assay [2], the viability is 112%. Besides, the Potency entry in assay [3], in assay [4], in assay [5], in assay [6], in assay [7] and in assay [8] was “inactive” in each case.

`O=C(Nc1c(Cl)cncc1Cl)c1ccc(OC(F)F)c(OCC2CC2)c1`: in assay [1], the activation was -4.21%. For the same compound, the viability in assay [2] is 98.8%. Also, the Potency result in assay [3], in assay [4], in assay [5], in assay [6], in assay [7] and in assay [8] was “inactive” in each case.

Regarding `CN1C(C(=O)Nc2ccccn2)=C(O)c2sc(Cl)cc2S1(=O)=O`, the activation in assay [1] was -22.9%. For the same compound, in assay [2], the viability is 103%. The Potency entry in assay [3], in assay [4], in assay [5], in assay [6], in assay [7] and in assay [8] was “inactive” in each case.

With `Nc1ccc(S(N)(=O)=O)cc1`, in assay [1], the activation is -29.9% and 4.8%. Moreover, in assay [2], the viability was 93.8%. Further, the Potency entry in assay [3], in assay [4], in assay [5], in assay [6], in assay [7] and in assay [8] was “inactive” throughout.

With `CC(=O)OC[C@@H]1O[C@@H](n2ccc(=O)[nH]c2=O)[C@H](OC(C)=O)[C@H]1OC(C)=O`, in assay [1], the activation is 5.73%. Further, the viability in assay [2] was 108%. Besides, the Potency entry in assay [3], in assay [4], in assay [5], in assay [6], in assay [7] and in assay [8] was “inactive” throughout.
